Assay outcomes as filed in PubChem.
WT yeast gro inh: growth inhibition of WT yeast, mitochondrial fusion screen; mitochondrial fusion phenotypic screen, WT strain; 2.1% of 190,000 active; inhibition, % at 10 µM; in the data active means inhibition above about 58%; tested in S. cerevisiae
CHOP inhibitor: blocks CHOP induction under ER stress. CHO-K1 CHOP-promoter luciferase, tunicamycin-induced, 15-18 h. inhibition, % at 10 µM. 3.8% of 220,000 active;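 active means compounds that reduced the stress-induced luciferase reporter signal by more than about 70% of percent inhibition, limit read from the data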
RAM inhibit: yeast RAM network inhibition; 1.8% of 190,000 active; S. cerevisiae dse1pr::URA3 reporter, 5-FOA growth OD615, 2 d; analog-sensitive cbk1-as2 kinase mutant strain; AID 868; inhibition, % at 50 µM;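 active means inhibition above a set limit, 3 SD over mean compound inhibition, cut at about 8.4% in these data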;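 further: inhibition rescues growth on 5-FOA so higher OD means more RAM inhibition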
Lmaj promast: reduces viability of Leishmania major promastigotes | resazurin fluorescence viability | inhibition, % at 10 µM | 9% of 200,000 active | AID 1063; in the data active means inhibition above about 50%;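 further: promastigotes grown with compound for 44 hours at 28 °C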
Hits are given with their value; . = inactive; / = no result shown. Compounds with a hit are over-represented: about 13% of the library has one in this group of screens.

SMILES	WT yeast gro inh	CHOP inhibitor	RAM inhibit	Lmaj promast
COCCn1c(-c2ccc(-c3ccc([N+](=O)[O-])cc3Br)o2)nc2c1c(=O)[nH]c(=O)n2CC(C)C	.	.	.	72.6
COc1ccc(Cn2c(=O)c3[nH]cnc3n(-c3ccc(C)cc3)c2=O)cc1	/	.	/	/
Cc1cc(C)c(C)c(OCC(=O)NCC2CCCO2)c1 (stereo unspecified)	.	.	.	.
CCn1ccnc1CNCc1cn(-c2cc(C)ccc2C)nc1-c1ccccc1	.	.	.	65.3
O=C(Nc1nnc(SCc2ccccc2Cl)s1)C1COc2ccccc2O1 (stereo unspecified)	60	.	.	.
Cc1ccc2c(c1)N=C(c1ccc(F)cc1)CO2	.	78	.	.
Cc1ccc(NCc2ccccc2OCc2ccccc2F)cc1	.	85	.	.
OC(CCN1CCOCC1)(c1ccc(Cl)cc1)C1CCCCC1 (stereo unspecified)	.	80.4	.	.
O=C(/C=C/c1ccc(S(=O)(=O)N2CCOCC2)cc1)NCc1ccccc1	.	.	.	.
Cc1c(CCOC(=O)CC23CC4CC(CC(C)(C4)C2)C3)sc[n+]1CC(=O)c1ccccc1	.	.	.	92
COc1ccc(S(=O)(=O)N2CCCCCC2)cc1Br	.	.	.	.
Cc1cc(=O)oc2cc(O)c(N=Nc3ccccc3)cc12	/	.	/	/
Cc1ccc(Cn2c(=N)n(CC(=O)c3ccc([N+](=O)[O-])cc3)c3ccccc32)cc1	.	.	.	74
O=c1c2c3c(sc2n(CCN2CCCCC2)c(=O)n1Cc1ccco1)CCCCC3	.	.	.	99
Fc1cc(F)cc(NC(=S)N2CCC(c3ccccc3)C2)c1 (stereo unspecified)	.	.	.	.
COc1ccc(-c2c[n+](CC(=O)c3ccccc3)c3n2CCCCC3)cc1	/	.	/	/
COC(Cn1c2c(c3cc(C)ccc31)CCCC2NCc1ccccc1)OC (stereo unspecified)	/	.	/	/
CSc1ccccc1NC(=O)CSc1nncs1	.	.	.	.
O=C(COC(=O)c1ccc([N+](=O)[O-])o1)Nc1cccc(S(=O)(=O)N2CCCCC2)c1	.	.	.	.
CC1(C)CC(=O)c2cnc(N3CCc4ccccc4C3)nc2C1	.	.	.	.
Cc1cnc(C(=O)Nc2cccc3cccnc23)cn1	.	/	.	97
CCCc1nc(SCC(=O)N2CCCc3ccccc32)c2c(=O)n(C)c(=O)n(C)c2n1	73	.	.	.
Cc1sc2nc(COC(=O)c3cccc(S(=O)(=O)N(C)c4ccccc4)c3)[nH]c(=O)c2c1C	.	.	.	.
COc1cccc(NC(=O)Nc2ccccc2C(N)=O)c1	.	.	.	.
CC(C)CCCNc1nc(N2CCOCC2)nc(N2CCOCC2)n1	.	.	.	.
SMILES	WT yeast gro inh	CHOP inhibitor	RAM inhibit	Lmaj promast
O=C(COc1cccc(Br)c1)NN=C1c2ccccc2-c2ccccc21	.	.	.	.
COc1ccc(-c2nc3c(n2O)CCCC3=O)cc1OC	60	.	.	.
Cc1ccc(OCC(=O)N/N=C2/SCC(=O)N2Cc2ccccc2)cc1	.	.	.	67
Cc1cc(C(=O)CCC(=O)N2CCN(S(=O)(=O)c3cccs3)CC2)c(C)s1	.	.	.	88
CCc1ccc2nc3nc(C)cc(C)c3c(N)c2c1	.	.	.	101
COc1ccccc1C1CCN(C(=O)c2ccco2)CC1	/	.	/	/
CCOC(=O)c1cnc2ccc(OC)cc2c1NCCc1ccc(OC)c(OC)c1	.	.	.	64
COc1cccc(NC(=O)c2cc(CN3C(=O)c4ccccc4C3=O)ccc2OC)c1	.	.	.	89
Cc1c(CCOC(=O)C23CC4CC(CC(C)(C4)C2)C3)sc[n+]1CC(=O)c1ccccc1	.	.	.	.
COc1cc(CNCCNCC(C)O)ccc1OCc1ccc(Cl)nc1 (stereo unspecified)	.	.	.	.
S=C(Nc1ccc(Br)cc1)N1CCCC1	.	.	.	.
COn1c(SC2CCCCC2)nc2ccccc2c1=O	.	83	.	.
CN1CCc2c(sc3c2C(=O)NC(c2ccc(-c4cccc(Cl)c4)o2)N3)C1 (stereo unspecified)	.	.	.	68
Cc1ccccc1CC1(CO)CCCN(Cc2ccn[nH]2)C1 (stereo unspecified)	.	.	.	.
O=C(/C(=C/O)N=Nc1ccccc1)c1ccc(Cl)cc1	68	92	.	.
Clc1ccc2nc(SCc3nnc(-c4ccccc4)o3)[nH]c2c1	.	.	.	.
Cc1ccc(C(=O)CSc2nnc3c4ccccc4nc(C(C)(C)C)n23)cc1	.	70	.	.
Cc1cccc2cc(CN(Cc3ccccc3)C(=S)NCCCN(C)C)c(=O)[nH]c12	.	.	.	78
CC1CN(C)C(C)C/C1=N\Oc1ccc([N+](=O)[O-])cc1 (stereo unspecified)	.	.	.	.
CCCCN=C(NNc1ccc(Br)cc1)C(=O)OCC	64.4	.	.	.
O=C(C1=C[C@@H](c2ccc(Br)cc2)C[C@@H](OCc2ccc(CO)cc2)O1)N1CCN(Cc2ccc3c(c2)OCO3)CC1	.	.	.	56
CCCSc1nc2c3c(sc2c(=O)[nH]1)CC(C)(CC)OC3 (stereo unspecified)	.	.	8.8	.
COc1ccc(/C=C/C(=O)c2ccc3c(c2)OCO3)c(OC)c1	.	.	.	.
CC1=CN2C(=NC(=O)CC2(C)C(=O)N(CC(=O)NC2CCCC2)c2ccccc2C)C=C1 (stereo unspecified)	.	.	.	.
Cc1ccc(C)c(NC(=O)/C(C#N)=C/c2ccc(Sc3nncn3C)c([N+](=O)[O-])c2)c1	.	.	.	.
SMILES	WT yeast gro inh	CHOP inhibitor	RAM inhibit	Lmaj promast
O=c1[nH]c(CN2CCCCC2)nc2c1C1(CCCCC1)Cc1ccccc1-2	.	.	.	.
CCN(CC)C(=O)Cn1c(=O)n(-c2ccccc2)c(=O)c2c3c(sc21)CCC3	.	.	.	.
Cn1cc(Br)c(C(=O)n2cc(Br)cn2)n1	.	.	.	.
CC/C(=N\NC(=S)Nc1cc(C)ccc1C)c1ccc(OC(F)F)cc1	66	.	.	74
O=C(Nc1ccsc1C(=O)NC1CCCCC1)c1ccc(F)cc1	.	70.3	.	.
COc1cc(/C=C2/SC(=O)N(Cc3ccccc3)C2=O)ccc1OCc1ccncc1	.	.	.	91.8
S=C1NCCOCCOCCOCCNC(=S)N2CCOCCOCCN1CCOCCOCC2	.	.	.	.
N#Cc1nc(COc2ccccc2F)oc1NCCc1ccccc1	.	80	.	.
CCCC(=O)Nc1ccc(-c2ccc(NC(=O)CCC)cc2)cc1	.	.	.	.
COc1cccc(NC(=O)NC2CCN(Cc3nnnn3Cc3ccc(F)cc3)CC2)c1	.	.	.	.
COc1ccccc1C(CCNS(=O)(=O)c1ccc(C)cc1)c1ccco1 (stereo unspecified)	.	.	10.0	.
O=[N+]([O-])c1c(NCCCO)cc(N2CCN(Cc3ccc4c(c3)OCO4)CC2)c2nonc12	.	.	.	.
O=S(=O)(Cc1ccccc1)C1CCCCC1O (stereo unspecified)	/	.	/	/
CCOC(=O)N1CCC(N2CCN(Cc3ccc(F)c(F)c3)C(CCO)C2)CC1 (stereo unspecified)	.	.	.	84
